Source: PubChem BioAssay AID1851 (National Center for Advancing Translational Sciences (NCATS), 2009)
Screen size: about 16,000 compounds; about 5,800 (36%) were called active. About 23% were inconclusive and are not listed. The call rests on the fitted dose curve; in most records, active means well fitted curve in the direction sought with a large enough effect; inconclusive means small, poorly fitted or top-dose-only effect, or effect the other way; inactive means no such curve, though single readings can be large or run the other way. This is one part of the list.
On the % scale 0 is the no-effect control and ±100 the full control effect.

These compounds were tested against Cytochrome P450 2C19 (Homo sapiens) (UniProt P33261) (assay: Cytochrome panel assay with activity outcomes). Settings: recombinant CYP, pro-luciferin dealkylation, luminescence, p450-cyp2c19; series mostly up to 57.1 µM.
Sequence of Cytochrome P450 2C19 (Homo sapiens) (P33261 whole entry, looked up): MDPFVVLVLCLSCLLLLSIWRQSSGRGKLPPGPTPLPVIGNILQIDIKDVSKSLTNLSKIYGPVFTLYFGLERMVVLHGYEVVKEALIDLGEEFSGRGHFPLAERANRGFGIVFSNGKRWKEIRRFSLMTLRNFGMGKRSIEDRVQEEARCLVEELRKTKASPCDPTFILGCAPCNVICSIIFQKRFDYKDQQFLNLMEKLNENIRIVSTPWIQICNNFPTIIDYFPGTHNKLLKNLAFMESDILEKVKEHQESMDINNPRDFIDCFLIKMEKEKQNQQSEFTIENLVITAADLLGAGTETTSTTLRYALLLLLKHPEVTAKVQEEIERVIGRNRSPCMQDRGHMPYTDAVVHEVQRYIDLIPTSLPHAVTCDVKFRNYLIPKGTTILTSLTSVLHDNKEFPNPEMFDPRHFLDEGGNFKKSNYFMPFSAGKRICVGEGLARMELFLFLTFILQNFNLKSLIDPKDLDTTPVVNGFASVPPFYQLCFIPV
With `FC(F)(F)c1cc(CN2CCCC3(CCNCC3)C2)cc(C(F)(F)F)c1` the AC50 was “inactive”.
In the case of `O=C(c1ccc(Br)cc1)c1cc([N+](=O)[O-])ccc1N1CCCCC1`, the AC50 is reported as 1260 nM (active).
In the case of `Cc1ccc(S(=O)(=O)N[C@H]2COC(=O)C/C=C\[C@@H](C)COC(=O)C/C=C\[C@@H]2C)cc1`, the activity, negative = inhibition is reported as 12.1% [at 11.4 µM] (inactive).
`COc1cccc([C@H](O)Cn2cc(-c3ccc(CON=C(C)C)cc3)nn2)c1` was tested, and the activity, negative = inhibition was 6.04% [at 11.4 µM] (inactive).
For `N[C@H](C(=O)O)c1cccc(O)c1`, the AC50 was “inactive”.
For `C[C@@H]1C[C@H](OC(=O)c2ccccc2O)CC(C)(C)C1`, the AC50 was 10000 nM (active).
For `Nc1c2c(nc3ccccc13)CCCC2`, the AC50 was “inactive”.
With `Cc1cccc(OCCSCc2nc3ccccc3[nH]2)c1` the AC50 was 2240 nM (active).
In the case of `COc1cccc(OC)c1OCCCCN1CCCC1`, the AC50 is reported as “inactive”.
In the case of `CCNc1ncc2nc(CCc3ccccc3)c(=O)n(C3CC3)c2n1`, the AC50 is reported as 6310 nM (active).
For `CN(C)S(=O)(=O)c1cc([N+](=O)[O-])ccc1N1CCCCCC1`, the AC50 was 5010 nM (active).
For `CN(C)c1ncc2nc(-c3ccc(F)cc3)c(=O)n(CCC#N)c2n1`, the AC50 was “inactive”.
For `Fc1cc2nc(-c3ccncc3)[nH]c2cc1F`, the AC50 was 7080 nM (active).
In the case of `C#CCOCCCC(=O)O`, the activity, negative = inhibition is reported as 22.8% [at 11.4 µM] (inactive).
`Cc1noc(C)c1C(=O)N1CCC2(CCN(Cc3ccccc3)CC2)CC1` was tested, and the AC50 was “inactive”.
`CCNc1ncc2nc(-c3cn(C)c4ccccc34)c(=O)n(Cc3ccc(F)cc3)c2n1` was tested, and the AC50 was “inactive”.
`Cc1cc(O)c(C(C)C)cc1N=Cc1ccccc1O` was tested, and the AC50 was 398 nM (active).
For `O=C(Nc1cccn(Cc2ccc(F)cc2)c1=O)NC1CCCCC1`, the AC50 was 10000 nM (active).
In the case of `Cc1cc(C)cc(-n2nnnc2-c2cn(C)nc2C(F)(F)F)c1`, the AC50 is reported as 2510 nM (active).
In the case of `COCc1nnc(NC(=O)CSc2ccc(C)cc2)s1`, the AC50 is reported as 3550 nM (active).
For `CC(=O)OC[C@@H]1O[C@H](C/C=N\OC[C@@H](O)COCc2ccco2)C=C[C@@H]1OC(C)=O`, the activity, negative = inhibition was 14.8% [at 11.4 µM] (inactive).
In the case of `CC1Cc2ccccc2N1C(=O)CN1C(=O)COc2ccccc21` (configuration not stated), the AC50 is reported as 3160 nM (active).
With `CCOC(=O)[C@@]12C[C@@H]1/C(=N/O)c1ccccc1O2` the AC50 was “inactive”.
`O=C(CCN1C(=O)S/C(=C\c2ccccc2)C1=O)Nc1ccc(S(=O)(=O)Nc2nccs2)cc1` was tested, and the AC50 was 5010 nM (active).
For `CN(C)C(=O)c1ccc(-c2cncnc2NCCc2cnc[nH]2)cc1`, the AC50 was 10000 nM (active).
In the case of `COc1cccc(-c2ccc3ncnc(N(C)C)c3c2)c1`, the AC50 is reported as 3160 nM (active).
In the case of `C=CCn1cc(Cl)c(=O)n(CC=C)c1=O`, the AC50 is reported as “inactive”.
